According to PubChem BioAssay AID1224854 (National Center for Advancing Translational Sciences (NCATS), 2016):
Results filed as inconclusive are left out. Unmarked numbers belong to inactive results. Calls of active or inactive are those of the source. Calls follow the shape of the dose curve; as a rule, active = well fitted activation curve with a large enough effect; inconclusive = small, poorly fitted or top-dose-only effect; inactive = flat fitted curve, though single readings scatter.

Experiment: Cell viability assay for measurement of the protective activity of small molecules against cell death caused by Zika virus infection in human astrocytoma cells
Details: SNB-19 Zika virus cytoprotection, ATP luminescence, 72 h; series mostly up to 46.1 µM; protection from virus-induced cell death: at the top concentration
Procedure, shortened: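 SNB-19 astrocytoma cells pre-treated with compounds for 1 h, then infected with ZIKV at 2 FFU/cell and incubated 72 h at 37 C. Viability read as ATP luminescence; percent inhibition of virus-induced viability loss calculated.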

| SMILES | protection from virus-induced cell death | Potency |
| --- | --- | --- |
| C=CCCCCCCCCC(=O)O | -10.8% |  |
| O=c1cc(-c2ccccc2)oc2cc(O)c(O)c(O)c12 | -7.06% |  |
| Cc1cccc(/C=C/c2ccccc2)n1 | -0.0925% |  |
| COc1ccnc2c1CCCCC2S(=O)c1nc2ccccc2[nH]1 (configuration not stated) | 9.31% |  |
| O=C(O)[C@H](CC(=O)N1C[C@@H]2CCCC[C@H]2C1)Cc1ccccc1 | -0.686% |  |
| Nc1ccc(O)c(C(=O)O)c1 | -6.75% |  |
| CC(=O)Oc1cccc2c1C(=O)c1c(OC(C)=O)cc(C(=O)O)cc1C2=O | 6.53% |  |
| O=C(C=CC=Cc1ccc2c(c1)OCO2)N1CCCCC1 | 1.16% |  |
| O=S(=O)(O)c1ccc2nc(-c3ccccc3)[nH]c2c1 | -10.1% |  |
| COc1ccc(/C=C/C(=O)Nc2ccccc2C(=O)O)cc1OC | -8.74% |  |
| CC(C(=O)O)c1ccc(-c2ccccc2)c(F)c1 (configuration not stated) | -3.91% |  |
| COc1ccc(C=CC(=O)Nc2ccccc2C(=O)O)cc1OC | -10.7% |  |
| N#CC1(c2ccc(NC(=O)c3cccnc3NCc3ccncc3)cc2)CCCC1 | 6.68% |  |
| O=C1c2ccccc2C(=O)c2c1ccc(O)c2O | 1.15% |  |
| O=C(O)c1cc([N+](=O)[O-])ccc1NCCCc1ccccc1 | 0.997% |  |
| CC(=O)Nc1ccc([C@H](C)C(=O)Nc2ncc(C(C)C)s2)cc1 |  | 6.15 µM (active) |
| CCOCCOC(=O)/C=C/c1ccc(OC)cc1 | 0.0435% |  |
| CC(C)c1ccc2oc3nc(N)c(C(=O)O)cc3c(=O)c2c1 | -20.4% |  |
| O=C1NC(=O)C(=Cc2ccc(-c3ccc(F)cc3)o2)S1 | -4.09% |  |

| SMILES | protection from virus-induced cell death | Potency |
| --- | --- | --- |
| COc1ccc(-c2cc(=S)ss2)cc1 | -5.82% |  |
| O=c1c(-c2ccc(O)cc2)coc2cc(OC3O[C@H](CO)[C@H](O)[C@H](O)[C@H]3O)cc(O)c12 (some centres not stated) | 8.55% |  |
| Nc1ccc(-c2ccc3ccccc3n2)cc1 | -18.9% |  |
| O=C(O)c1cccc(-c2noc(-c3ccccc3F)n2)c1 | -13.8% |  |
| [O-][n+]1ccccc1SSc1cccc[n+]1[O-] | -20.1% [at 88.3 µM] |  |
| COc1ccc2nc(NC(=O)Nc3ccccc3)sc2c1 | -12.6% |  |
| CNC1[C@H](O)C(O[C@@H]2C(O)C(O[C@H]3O[C@H]([C@@H](C)NC)CC[C@H]3N)[C@@H](N)C[C@H]2N)OC[C@]1(C)O (some centres not stated) | 4.71% |  |
| c1ccc2[nH]c(-c3cscn3)nc2c1 | -1.36% |  |
| CC(=O)Oc1ccccc1C(=O)Nc1ncc([N+](=O)[O-])s1 |  | 31.6 µM (active) |
| O=C(Nc1ccc([N+](=O)[O-])cc1Cl)c1cc(Cl)ccc1O |  | 1.55 µM (active) |
| c1ccc(CCNc2nc(-c3ccccc3)cs2)cc1 | 2.69% |  |
| OCc1ccc(-c2ccc(-c3ccc(CO)s3)o2)s1 | 4.23% |  |
| N[C@H](CSC(c1ccccc1)(c1ccccc1)c1ccccc1)C(=O)O | 4.41% |  |
| CC=CC[C@@H](C)C(=O)[C@H]1C(=O)N[C@@H](C(C)C)C(=O)N(C)CC(=O)N(C)[C@@H](CC(C)C)C(=O)N[C@@H](C(C)C)C(=O)N(C)[C@@H](CC(C)C)C(=O)N[C@@H](C)C(=O)N[C@H](C)C(=O)N(C)[C@@H](CC(C)C)C(=O)N(C)[C@@H](CC(C)C)C(=O)N(C)[C@@H](C(C)C)C(=O)N1C | -7.94% |  |
| Cc1cc(O)c2c(c1)C(=O)c1cc(O)cc(O)c1C2=O | 7.3% |  |
| O=c1c2ccccc2nc2n1CCc1c-2[nH]c2ccccc12 | -7.42% |  |
| CCN1/C(=C/C=C/c2sc3ccccc3[n+]2CC)Sc2ccccc21 | 10.8% [at 23.8 µM] |  |
| CCC(C)SSc1ncc[nH]1 (configuration not stated) |  | 24.5 µM (active) |
